Bioassay records as filed in PubChem.
The full list was thinned out, with hits kept by preference.
Pf Dd2 growth: Plasmodium falciparum Dd2 growth inhibition. P. falciparum Dd2 growth, SYBR Green, 72 h. Potency, µM (highest dose often 28.9 µM), for the others: at the highest dose activity, negative = inhibition, hits mostly inhibitors. AID 1347417. 4.3% of 120,000 active; active means well fitted inhibition curve with a large enough effect;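 further: plate controls were DMSO vehicle for no effect and reference drug for full effect; nearly all actives have a fitted effect of over 65% in size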
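Readout: SYBR Green fluorescence, 485 nm excitation, 535 nm emission, after ~16 h lysis at 37C. Before that, Dd2-infected red cells (2.5% hematocrit) grew 72 h with compound, 29 uM top final concentration.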
Numbers without * were called inactive; i = inactive; ! = not active in a repeat; [ ] = another dose, or the depositor's remark. Potency means the concentration at half of the fitted maximal effect.

SMILES	Pf Dd2 growth
C[C@@H]1C(=O)O[C@H]2[C@H]1CC[C@@]1(C)Cc3sc(NC(=O)COCC(=O)O)nc3[C@@H](C)[C@H]21	i
CCCNC(=O)C1CCN(C(=O)N2CC(C)Oc3ccccc32)CC1 (centres undefined)	11%
CCn1ncc(N2CCC(NC(=O)CC3CCCCC3)CC2)cc1=O	-10%
O=[S+]([O-])(c1cccs1)N1CCc2nc(C3CC3)nc(-c3ccc(Cl)cc3)c2CC1	4µM*
CN(C)CCCNC(=O)CC1Sc2ncccc2N(C)C1=O (centres undefined)	-13%
COc1ccc(Nc2ncc(-c3ccccc3OC)c3c2OCC3)cc1	i
CCc1cc(C(=O)NCc2ccc(F)cc2)no1	8%
CC1=C[C@@H](CNC(=O)CC(C)(C)CC(=O)O)[C@H](C(C)C)C[C@H]1Cc1nc2ccncc2[nH]1	2%
O=C(NC1CCc2n[nH]c(=O)n2CC1)c1ccc2ccccc2n1 (centres undefined)	i
Cc1c(Cl)cc(C(=O)N(C)CCC2CCOCC2)cc1Cl	-14%
O=C(CCn1c(=O)c2cccn2c2cccnc21)N1CCN(c2cccc(C(F)(F)F)c2)CC1	i
CCCn1cc(S(=O)(=O)c2ccc(OCC)cc2)c(=O)c2cc(C)ccc21	-13%
O=C(NC1CCCC1)c1ccc(CSc2nc3cccnc3n2Cc2ccc(F)cc2)cc1	28%
Cc1noc(C)c1CC(=O)N1CCCC(COc2ccccc2C(=O)NC2CC2)C1 (centres undefined)	-1%
Cc1ccc(NC2CCCN(C(=O)c3ccc(F)c(F)c3)C2)cc1C (centres undefined)	-8%
CCn1ccc(C(=O)N2CCC(N3C(=O)C(OCC4CC4)C34CCCCC4)CC2)n1 (centres undefined)	-25%
Cc1ccc([S+](=O)([O-])N2CCC3(CC2)Cc2ccccc2NC3=O)cc1	32%
CN(Cc1cnn(-c2ccc(F)cc2)c1)C(=O)c1cn(Cc2cccc3ccccc23)nn1	-3%
COc1ccc(S(=O)(=O)N(CC(=O)N2CCc3ccccc3C2)c2ccc(C)cc2)cc1	-21%
CC(=O)NC1(C)CCN(Cc2cnc(-c3cccc(C(F)(F)F)c3)s2)CC1	i
O=C(NC1CCCC1)N1CC(Oc2cccc(-c3nc(-c4ccccc4)no3)c2)C1	i[5.79 µM]
COCCNC(=O)[C@@H]1C[C@H](Oc2ccccc2)CN1C(=O)c1cnc(C)cn1	26%
O=C(c1cccc(-n2cnnc2)c1)N1CCCC(O)(CN2CCCC2)C1 (centres undefined)	-8%
O[C@H]1[C@H](NCc2ccncc2)[C@H]2CO[C@H](O2)[C@@H]1N1CCC(Cc2ccccc2)CC1	i
Cc1cccc(C)c1OCC(=O)N(Cc1ccco1)Cc1ccco1	14%
SMILES	Pf Dd2 growth
COc1ccccc1OCCNC(=O)C1CCc2ncc(-c3ccc(F)cc3)n2C1 (centres undefined)	-18%
Cc1ccc(-c2cc3c(=O)n(CCNC(=O)Cc4ccccc4Cl)ccn3n2)c(C)c1	-7%
Cc1noc(-c2ccn3c(CNC(=O)c4ccc(F)cc4Cl)nnc3c2)n1	-22%
CCOC(=O)c1c(NC(=O)COc2ccc(CC)cc2)sc2c1CCCC2	7%
CCOc1ccccc1NC(=O)CSc1nc2cc(OC)c(OC)cc2c2nc(CCn3c(C)nc4ccccc43)nn12	3.2µM*
c1c[nH]c(-c2nc3ccncc3[nH]2)c1	22µM*!
Cc1cccc(OCCc2noc(C3CCN(C(=O)c4cc(C)nn4C)C3)n2)c1 (centres undefined)	i
O=C(NCc1ccccc1)C1Cn2cccc2C(=O)N1Cc1cccnc1 (centres undefined)	8%
O=C(c1ccc2c(c1)N(Cc1cccc(Cl)c1)C(=O)c1ccccc1S2(=O)=O)N1CCCCCC1	-29%
CC(C)(C)NC(=O)CCSc1nc(-c2ccc3c(c2)OCO3)cc(C(F)(F)F)n1	i
CCOC(=O)c1ccc(NC(=O)c2c(NCc3cccs3)sc3c2CCCCC3)cc1	10µM*
CC1=Nc2cc(C(=O)N3CCCCC3)ccc2Sc2ccc(C)cc21	i
Cc1cccc(NC(=O)CSC2=Nc3ccccc3C3=NC(CC(=O)NCc4cccs4)C(=O)N23)c1 (centres undefined)	3.2µM*
Cn1cc(S(=O)(=O)N2CCCCC2)cc1C(=O)Nc1ccc(OC(F)(F)F)cc1	11µM*
CC(C)c1noc(-c2cn(C3CCN(C(=O)c4cccc(N(C)C)c4)CC3)nn2)n1	-4%
CN(C)C(=O)c1ccc(OC2CCN(C(=O)c3ccco3)CC2)nc1	-12%
COCCNC(=O)Cc1ccc(N(Cc2cccc(F)c2)C(=O)c2ccco2)cc1	i
O=C1[C@@H]2C[C@@H](CN2C(=O)C2CCOCC2)Oc2ccccc2N1Cc1ccccn1	-18%[44.1 µM]
CC[C@H]1CN(C(=O)Nc2cccc(C(F)(F)F)c2)CC[C@H]1CC(=O)NCc1ccc(F)cc1	i
CCCCN1C(=O)c2[nH]nc(-c3ccccc3O)c2C1c1cc(Br)c(O)c(OC)c1 (centres undefined)	-24%
Cc1noc2c(-c3cccnc3NC3CCN(C)CC3)cc(-c3ccc(Cl)cc3)nc12	i
O=C(Cc1cccc(Cl)c1)N1CCCC(c2nn(-c3cccc(Cl)c3)c(=O)[nH]2)C1 (centres undefined)	10µM*
CN1CCN(C(=O)C[C@@H]2CCNC[C@@H]2Cc2cc(-c3ccccc3)on2)CC1	i
O=C(Nc1cccc(C(F)(F)F)c1)c1nc2c(o1)CCN(Cc1ccccc1F)CC2	i
CC(C)n1ccnc1CN1CCCC12CCN(c1ccc(C(F)(F)F)cn1)CC2	13µM*
SMILES	Pf Dd2 growth
CN(CCCc1nccn1C)C(=O)c1cn(CCC2CCCCN2)nn1 (centres undefined)	-19%
CNC(=O)CCC[C@@H]1[C@H]2CCCN3CCC[C@@H](CN1C(=O)CCOC)[C@@H]23	7%
CCOc1ccccc1CN1CCC2(CCN([S+](=O)([O-])c3cccc(C(F)(F)F)c3)CC2)Oc2ccccc21	8.9µM*
CC1(C)C(=O)N(CC2CCOCC2)[C@H]2CN(Cc3cccc(OC(F)(F)F)c3)C[C@H]2[S+]1(=O)[O-]	-9%
COc1ccc(CN2C=C(C(=O)OCc3cc(=O)n4ccccc4n3)C(C)=NS2(=O)=O)cc1	i
COc1ccc(-c2cc3ccc(O)c(CN4CCCC4)c3oc2=O)cc1	5.6µM*
CC1=C[C@@H](CNC(=O)COc2ccccc2)[C@H](C(C)C)C[C@H]1CC(=O)NCCN1CCOCC1	i
NC(=O)c1ccc(CC2CCN(C(=O)C3CCC3)CC2)cc1	-11%
O=C1CC(c2ccccc2)N(Cc2ccccn2)CCCCCN1 (centres undefined)	-17%
Clc1ccc(-c2cnc3n2C[C@H](CNCc2cccnc2)OC3)cc1	-11%[44.1 µM]
O=C1CCN(S(=O)(=O)c2ccccc2)CCCN(C(=O)C2(c3ccccc3)CC2)CCN1	0.79µM*
CN(C)CCCC(=O)N1CCC2(CC1)CN(C(=O)Cc1ccc(O)cc1)CCO2	9%
CC(C)Oc1ccc2c(NC(=O)CN3C(=O)CNC3=O)nn(CC(F)(F)F)c2c1	-2%
